Each structure is given as a SMILES string. In all, about 300,000 compounds went through this assay and about 520 (0.17%) were called active. Only a selection was taken, and actives are over-represented in it overall. A number with no mark means an inactive call. Rule as the data show it: active = inhibition above about 50%; inconclusive = no clear call, values can overlap the other calls; inactive = below that.

The nature of this assay: PubChem AID 1554. Particulars: BJeLR (HRASV12) viability, CellTiter-Glo ATP luminescence, 48 h; stronger effect = higher value; concentration not given here. Background: ATP-based viability assays read luminescence as a measure of living cells.
What is called inhibition is the drop in the measured response relative to a control, in per cent. For `Nc1ccc(-n2nncc2-c2ccco2)cc1`, the inhibition is 11.6%. Regarding `CN(C)N1C(N)=C(C#N)C(c2ccc(Br)cc2)C2=C1CCCC2=O` (stereo not drawn), the inhibition was -10.4%. In the case of `COc1cc2c(C(=O)N(C)c3cc(Cl)ccc3OC)cn(C)c(=O)c2cc1OC`, the inhibition is -4.19%. In the case of `COc1ccc(Nc2ncc(F)c(N3CCOCC3)n2)cc1`, the inhibition is -4.96%. Consider `Cc1ccc(-c2nn(-c3ccccc3)cc2/C=N/NC(=O)c2ccc3c(c2)OCO3)cc1`, for which the inhibition was 11.4%. In the case of `CN(C)/C=C(\C#N)C(=O)c1cccnc1Oc1ccc(F)cc1F` it was -6.11%; in that of `CCCc1cc(=O)[nH]c(SCC(=O)c2cc(C)n(CCC)c2C)n1`, 0.606%. `CCCOc1ccc(C(=O)CCC(=O)OC(C)C(=O)Nc2ccc(NC(C)=O)cc2)cc1` (stereo not drawn): the inhibition is 0.465%.

Regarding `COc1ccc(CCNC(=O)COC(=O)Cc2cc(OC)c(OC)c(OC)c2)cc1`, the inhibition was 0.941%.

Consider `CC(C)(C)OC(=O)NC(Cc1ccccc1)C(=O)NC(CSC1CCCCO1)C(=O)NN` (stereo not drawn), for which the inhibition was 10.4%.

As to `CC(C)CNC(=S)NC(=O)c1ccc(Cl)cc1`, the inhibition was -11.5%. For `O=[N+]([O-])c1cc(Br)c(O)c(/C=N/Nc2nc3ccccc3s2)c1`, the inhibition was 7.46%. Turning to `CCOc1ccc(C(CC(=O)O)n2cnnn2)cc1OC` (stereo not drawn), the inhibition was -0.928%. Consider `COc1ccc(S(=O)(=O)Nc2ccc3c(c2)OCO3)cc1Cl`, for which the inhibition is 4.86%. Consider `Cc1ccc(O)c(/C=N/NC(=O)COc2ccc3c(C)cc(=O)oc3c2)c1`, for which the inhibition is -1.41%. For `COc1ccc2c(c1)CCNC2Cc1ccc(OC)c(O)c1` (stereo not drawn), the inhibition was -7.5%. In the case of `CC(=O)NCCc1ccc(S(=O)(=O)N(C)C2CCS(=O)(=O)C2)cc1` (stereo not drawn) it was 7.45%. As for `Clc1ccc2c(c1)C1=C(C(c3ccncc3)O2)C(c2ccc(Br)cc2)n2ncnc2N1` (stereo not drawn), the inhibition is -10%. In the case of `CCCCCCCCCCCCn1ccc(=N)cc1` it was 87.5% (active); in that of `CC1(C)CC(=O)C(C=NCCN2CCN(C(=S)Nc3cccc(Cl)c3)CC2)=C(O)C1`, 8.42%. Take `COc1cc(C(CCN2CCN(c3ccccc3)CC2)c2c(OC)cc(OC)c3ccc(=O)oc23)cc(OC)c1OC` (stereo not drawn): the inhibition was -7.5%.

On to `CCOc1ccc(OCCSc2nc3ccccc3n2CC(=O)O)cc1`, for which the inhibition is -3.19%. With `COCCNS(=O)(=O)c1cc(Br)ccc1OC`, the inhibition was -2.67%. Take `Cc1ccc(-c2nn(-c3ccccc3)cc2CN(Cc2ccccc2)C(=O)CCC(=O)O)o1`: the inhibition is -0.0578%. The value for `CC(=O)N1CCN(c2ccc(NCc3ccc(C(C)C)cc3)cc2)CC1` was -2.24%; that for `CC(C)(C)SCCSC1=CC(=O)CC(c2ccccc2)C1` (stereo not drawn) was 7.66%.

As to `CCC(C)Sc1nc2c(cnn2-c2ccc(F)cc2)c(=O)[nH]1` (stereo not drawn), the inhibition is -2.29%. For `COc1cccc(C(=O)Nc2ccc(N3CCCC3)cc2)c1`, the inhibition was 52.9% (active). In the case of `CCOc1cc(C2C(C(=O)OC(C)C)=C(C)NC3=C2C(=O)CCC3)cc([N+](=O)[O-])c1O` (stereo not drawn) it was -2.99%; in that of `CC1(C)CC(N2CCN(C(c3ccccc3)c3ccccc3)CC2)=CC(=[N+]2CCCCC2)C1`, 70.6% (active); in that of `O=C(CN1C(=O)c2cccnc2Oc2ccc(Cl)cc21)NCCc1ccccc1`, 2.42%. `COc1cccc(-c2cc(C(=O)N3CCN(c4ccccc4OC)CC3)no2)c1`: the inhibition is -5.2%. As for `O=C(c1cc(-c2ccc(Cl)s2)nc2ccccc12)N1CCOCC1`, the inhibition is -8.28%. In the case of `CC(=O)c1ccc(Oc2cc(C)nc(-n3nc(C)cc3C)n2)cc1` it was 50.8% (active); in that of `O=C(NCc1ccccc1Cl)c1ccc2c(=O)n(CC3CCCO3)c(=S)[nH]c2c1` (stereo not drawn), 9.1%; in that of `Cn1c(Cc2cccs2)nnc1SCC(=O)Nc1ccccc1`, -23.8%. Turning to `COc1cc(NS(=O)(=O)c2ccc(NC(=O)CN3C(=O)c4ccccc4C3=O)cc2)ncn1`, the inhibition was -1.96%. On to `NC(=O)CC[C@@H]1NC(=O)[C@H](CO)NC(=O)c2cc([N+](=O)[O-])cc(I)c2NCC[C@@H](C(N)=O)NC1=O`, for which the inhibition was -1.96%. As for `Cc1cccc(NC(=O)/C=C/c2ccc3c(c2)OCO3)n1`, the inhibition is -11.7%. `O=C(CNC(=O)c1ccccc1)Oc1ccc([N+](=O)[O-])cc1`: the inhibition was -1.21%. Consider `COc1cc(OC)cc(C(=O)N[C@H](C(=O)Nc2nc3ccccc3[nH]2)C(C)C)c1`, for which the inhibition was 50.8% (active). As for `CC1(C)CC(=O)C=C(N2CCCC2)C1`, the inhibition was 0.434%. Take `CC(C)n1c(-c2ccncc2)n[nH]c1=S`: the inhibition was -1.2%. In the case of `CCCOc1ccccc1C1CC(=O)Nc2cc3c(cc21)OCO3` (stereo not drawn) it was 21.8%; in that of `COc1ccc(C(=O)N[C@H](C(=O)NCc2ccccc2)C(C)C)cc1`, -8.87%.

For the compound `COc1ccc(C2=NS(=O)(=O)N(C)C(C(=O)N3CCCCC3)=C2)cc1`, the inhibition was -1.58%. Regarding `O=C(N/N=C/c1ccc([N+](=O)[O-])o1)c1cn(-c2ccccc2)nc1-c1ccc(F)cc1`, the inhibition is -4.37%. As for `COc1ccccc1NC(=O)c1cc(N2C(=O)C3C4CCC(C4)C3C2=O)ccc1Cl` (stereo not drawn), the inhibition was -10.4%. Turning to `CN(c1ccccc1)S(=O)(=O)c1cccc(C(=O)NNC(=O)c2ccncc2)c1`, the inhibition was -13.6%. As to `CCOc1c(N2CCCCC2)c(=O)c1=O`, the inhibition was 5.32%. In the case of `COc1ccccc1C1C2=C(COC2=O)Nc2cc3c(cc21)OCO3` (stereo not drawn) it was 71.8% (active); in that of `CCOC(=O)c1cccc(NC(=O)CCn2nnc3ccccc32)c1`, 5.93%; in that of `Cn1cc(CCC(=O)N2CCCC(C(=O)c3ccc(C(C)(C)C)cc3)C2)cn1` (stereo not drawn), -7.89%. For the compound `CC1(C)O[C@H]2CC(=O)OCC23[C@H]2CC[C@@]4(C)[C@H](c5ccoc5)OC(=O)[C@H]5O[C@]54[C@]2(C)C(=O)C[C@@H]13` (stereo partly drawn), the inhibition was 4.22%.

Take `COC(=O)C(C(=O)Nc1cccc(Cl)c1C)C1CCCC1` (stereo not drawn): the inhibition was -7.59%. In the case of `CC[C@]1(O)C[C@@H]2CN(CCc3c([nH]c4ccccc34)[C@@](C(=O)OC)(c3cc4c(cc3OC)N(C)[C@H]3[C@@](O)(C(=O)OC)[C@H](OC(C)=O)[C@]5(CC)C=CCN6CC[C@]43[C@@H]65)C2)C1` it was 69.1% (active); in that of `Cc1ccc(CNC(=O)c2cccnc2Cl)cc1`, 1.72%. The value for `CC1(C)Oc2ccc3ccc(=O)oc3c2/C(=N/O)C1=O` was 0.973%.

With `COc1ccc(C(=O)O)cc1S(=O)(=O)NCc1cccnc1`, the inhibition is 4.17%.

As for `Cc1nnc(NC(=O)/C=C/c2ccco2)s1`, the inhibition is 2.63%. On to `CCOC(=O)c1c(C)[nH]c(C)c1S(=O)(=O)N(C)CC(=O)Nc1ccccc1C`, for which the inhibition is 1.31%. As to `COc1ccccc1CCC(=O)OCC(=O)N1CCN(S(=O)(=O)c2ccc(C)cc2C)CC1`, the inhibition is -5.89%. With `COc1cc(NS(=O)(=O)c2ccc(NC(=S)NC(=O)c3ccc(Br)cc3)cc2)ncn1`, the inhibition is -4.7%. In the case of `COc1cc(NC(=O)CSC(=S)N2CCCC2)c(OC)cc1Cl` it was -1.51%; in that of `COC(=O)c1c(NC(=O)c2ccccc2F)sc2c1C(C(=O)OC)CC2` (stereo not drawn), -1.69%; in that of `CCOC(=O)C1=C(CSc2nnnn2C)N(C)C(=O)NC1c1ccccc1` (stereo not drawn), 0.916%. Turning to `CCOC(=O)C1CCCN(S(=O)(=O)c2ccc3c(c2)C(C)(C)C(=O)N3C)C1` (stereo not drawn), the inhibition was -8.48%. Take `O=C(Oc1ccc(-c2nc(-c3ccccn3)no2)cc1)c1ccccc1`: the inhibition is 61.8% (active). `CCc1ccc(OCC2c3cc(OC)c(OC)cc3CCN2C(C)=O)cc1` (stereo not drawn): the inhibition is -19.6%. As for `Cc1[nH]c(C)c(S(=O)(=O)N2CCN(c3cccc(C(F)(F)F)c3)CC2)c1C(=O)N1CCCCC1`, the inhibition is 0.76%. As for `O=C(Nc1ccc(C(=O)O)cc1)/C(=C\c1ccccc1)NC(=O)c1ccc(Br)cc1`, the inhibition was -0.97%.

In the case of `CC[C@]1(O)CC2CN(CCc3c([nH]c4ccccc34)[C@@](C(=O)OC)(c3cc4c(cc3OC)N(C=O)[C@H]3[C@@](O)(C(=O)OC)[C@H](OC(C)=O)[C@]5(CC)C=CCN6CC[C@]43[C@@H]65)C2)C1` (stereo partly drawn), the inhibition is 34.8%.

Take `CCCc1cc(=O)[nH]c(SCC(=O)OCc2ccccc2)n1`: the inhibition is -0.726%. In the case of `COc1cccc(C(=O)Nc2ccc(N3CCN(C(=O)c4ccco4)CC3)cc2)c1`, the inhibition was 11.7%. Take `COc1ccc(S(=O)(=O)N2CCOC2CNC(=O)C(=O)NCc2ccc(F)cc2)cc1` (stereo not drawn): the inhibition is 6.34%. Take `Cc1nnc(SC(C)C(=O)Nc2ccc(S(=O)(=O)NC3CCCCC3)cc2)s1` (stereo not drawn): the inhibition was -6.12%.

With `Cc1ccc(Nc2cc(C)nc3c(C)ccc([N+](=O)[O-])c23)cc1`, the inhibition is -0.482%. The value for `Cc1ccc(Oc2nc(-c3ccccn3)nc3ccccc23)cc1` was 4.2%; that for `O=C(CCC(=O)n1ncc2ccccc21)NCc1ccccc1Cl` was 2.75%.

In the case of `CCc1ccc(-c2nn(-c3ccccc3)cc2CSC(=N)N)cc1`, the inhibition was 103% (active). The value for `Cc1cc(Oc2ccc(Cl)cc2)nc(SCC(=O)c2ccccc2)n1` was -7.21%; that for `N#Cc1c(-c2cccs2)nc(SCC(=O)c2ccc(Br)cc2)[nH]c1=O` was -2.63%. In the case of `Cc1ccc(CN2CCNC(=O)C2CC(=O)NCc2csc(C(C)C)n2)cc1` (stereo not drawn) it was -3.33%; in that of `O=c1[nH]snc1-c1c(Cl)cccc1Cl`, 1.3%; in that of `Brc1ccc2c(c1)[C@H]1OCC[C@H]1[C@@H](c1cccs1)N2`, 10.2%. In the case of `Oc1ccc2ccccc2c1N=Nc1nccs1`, the inhibition is 77.1% (active).

In the case of `O=C(NCc1ccc2c(c1)OCO2)c1cc2c(s1)CS(=O)(=O)C2`, the inhibition is 5.68%. For the compound `Cc1ccc2cc(C#N)c(NCCNC(=S)NCCCN3CCOCC3)nc2c1`, the inhibition is 4.4%.

(Values after PubChem BioAssay AID1554 (Broad Institute, 2009).)
